Experimental findings from PubChem BioAssay (NCI) are described below.

Compounds without any hit were thinned out: in the full panel of roughly 83,000, 20% have a hit.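 The test compound was applied at a single concentration to cells in 96-well plates for 48 hours, and percent growth was recorded.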 A number with no mark means an inactive call. Active and inactive are the calls of the source. The calls were made as follows: active = growth percent below 10; inactive = the rest.

For the assay, the system named is HS 578T breast. Briefly: NCI-60 one-dose screen, 48 h (100 = growth as untreated, 0 = no growth, -100 = all killed). The following applies: 10 µM.
For `Cn1nc(C(F)(F)F)cc1-c1cc(Cl)c(OCc2ccc(Cl)cc2)c(-c2ccc(Cl)c(C(F)(F)F)c2)c1O`, the growth was -5.65% (active). `CC(=O)O[C@H]1[C@H](CC#CC#CC[C@@H]2C[C@]3(C)[C@H]4CC=C5[C@H]6[C@@H](C)[C@H](C)CC[C@]6(C(=O)NCCN(CCN)CCN)CC[C@@]5(C)[C@]4(C)CC[C@H]3C(C)(C)[C@H]2OC(C)=O)C[C@]2(C)[C@H]3CC=C4[C@H]5[C@@H](C)[C@H](C)CC[C@]5(C(=O)NCCN(CCN)CCN)CC[C@@]4(C)[C@]3(C)CC[C@H]2C1(C)C`: the growth was 70.6%. As to `CC(=O)c1ccc(Nc2nc(Cl)nc(Oc3c(Cl)cccc3Cl)n2)cc1`, the growth is 74.3%. On to `Oc1[nH]c2ccccc2c1/C=c1/ccc2c(c1)N=C(c1ccc(C(F)(F)F)cc1)N=2`, for which the growth was 49.1%. `Brc1cccc(-n2ncc3c(Nc4ccc(-c5nnc(-c6ccccc6)o5)cc4)ncnc32)c1`: the growth is 110%. Turning to `CCNC(=S)N(Cc1ccccc1)Cc1ccccc1`, the growth is 136%. With `COc1cccc(CC(C)=C(c2ccc(OCCCN(C)C)cc2)c2ccc(OCCCN(C)C)cc2)c1` the figure was -41.4% (active); with `N[C@@H](CO)C(=O)O`, 117%. In the case of `O=C(c1ccc(C(F)(F)F)c(Cl)c1)N(Cc1ccc(Cl)cc1)c1ccc(-c2cc(C(F)(F)F)[nH]n2)c(O)c1` it was 3.66% (active); in that of `c1ccc(C(Nc2ccccn2)(c2ccccc2)c2ccccc2)cc1`, 93.4%. Turning to `CC[C@H](Nc1nc(N)nc(N)c1Cl)c1nc2cccc(NCc3ccc(C(=O)NO)cc3)c2c(=O)n1-c1ccccc1`, the growth was 20.9%.

`N#Cc1nc(-c2ccc(Cl)cc2)cc(-c2ccc(Nc3nc(N4CCCCC4)nc(N4CCCCC4)n3)cc2)c1N`: the growth was 94.1%. For `C#CC[C@@H]1C[C@]2(C)[C@H]3CC=C4[C@H]5[C@@H](C)[C@H](C)CC[C@]5(C(=O)NCCCCN)CC[C@@]4(C)[C@]3(C)CC[C@H]2C(C)(C)[C@H]1OC(C)=O`, the growth was 102%.

With `Cn1nc(C(F)(F)F)cc1-c1c[nH]c(OCc2ccc(Cl)cc2)c(-c2ccc(Cl)c(C(F)(F)F)c2)c1=O`, the growth was -1.78% (active). In the case of `COc1ccc(NC(=O)c2ccc(C(F)(F)F)nc2Nc2ccc(Cl)cc2C)cc1Cl` it was 10.8%; in that of `O=C(Cn1nncc1CN1C(=O)CSC1=O)Nc1ccc(F)cc1`, 97.6%. For the molecule `COc1ccc(NC(=O)/C=C/c2ccc(Cl)c(Cl)c2)cn1`, the growth was 92.6%. Turning to `CCCCNCC(O)c1cc(-c2ccc(C(F)(F)F)cc2)nc(-c2ccc(C(F)(F)F)cc2)c1` (stereo not drawn), the growth is -57.8% (active).

Turning to `CCCc1cc2c(cc1CN(Cc1cc3c(cc1CCC)OCO3)C(=N)OCC)OCO2`, the growth was 73.1%. For `CCCNC(=S)N/N=C(\C)c1ccccn1`, the growth was 32.9%. Consider `C#CC[C@@H]1C[C@]2(C)[C@H]3CC[C@@H]4[C@H]5C(C(=C)C)CC[C@]5(C(=O)NCCCN5CCN(CCCN)CC5)CC[C@@]4(C)[C@]3(C)CC[C@H]2C(C)(C)[C@H]1OC(C)=O` (stereo partly drawn), for which the growth was 14.8%. Consider `COc1cc2nccc(Oc3ccc(NC(=O)C4(C(=O)Nc5c(F)cc(F)cc5F)CC4)cc3)c2cc1Oc1ccc(N)cn1`, for which the growth is 25.8%. Turning to `COc1ccc2[nH]c(C(=O)OCc3ccc4cccc(O)c4n3)cc2c1`, the growth was -8.82% (active).

Turning to `CCOCC(O)(c1ccc(Cl)cc1)c1ccc(Cl)cc1`, the growth is 109%. With `Cc1cc(C)cc(NC(=O)Cn2nncc2CN2C(=O)CSC2=O)c1` the figure was 89.5%; with `Cc1ccc(NC(=O)Cn2nncc2CN2C(=O)CSC2=O)cc1C`, 99.2%.

In the case of `COC(=O)/C=C/c1cc(OC(C)=O)c2c(c1)[C@@H](C(=O)OC)[C@H](c1ccc(OC(C)=O)c(OC(C)=O)c1)O2`, the growth was 7.01% (active).

As for `N=c1n(Cc2ccccc2)c(N)cc(=O)n1Cc1ccccc1`, the growth was -1.73% (active). With `CC(C)[C@H](CN)NC[C@H](C)NS(=O)(=O)c1ccc(C(C)(C)C)cc1`, the growth was 87.9%. As for `COc1ccc(/C(=C\c2ccc3c(c2)OCO3)C(=O)Nc2nc3ccccc3s2)cc1`, the growth was 110%.

On to `Cc1ccc(-c2cnc3sc4ccc(Cl)cc4n23)cc1`, for which the growth is 110%. For `COc1cc(C2Nc3ccccc3S2)cc(CN2CCOCC2)c1O` (stereo not drawn), the growth is 72.2%. On to `CC1=C(O)C(=O)C(c2c(C)cc(C)c(Br)c2C)=C(O)C1=O`, for which the growth was 76.4%.
